Experimental findings from PubChem BioAssay (NCATS) are described below.

Inconclusive results are not listed. Values without a mark were called inactive. Calls of active or inactive are those of the source. The call rests on the fitted dose curve; in most records, active means well fitted cell-killing curve with a large enough effect; inconclusive means small, poorly fitted or top-dose-only effect; inactive means no such curve, though single readings can be large or run the other way.
Potency means the concentration at half of the fitted maximal effect.

This assay is described as follows: qHTS of pediatric cancer cell lines to identify multiple opportunities for drug repurposing: Primary screen for NB1643 cells (AID 1347099). Further: nearly all actives have a fitted effect of over 50% in size. To be noted: NB1643 neuroblastoma viability, CellTiter-Glo luminescence, 48 h; series mostly up to 46 µM; activity change, negative = cytotoxic: at the top concentration. From the text: Drug repurposing or repositioning has been offered as a strategy for drug development in oncology programs. This approach has special potential for childhood cancers and other rare or orphan diseases, where the expected return on new drug development has been a disincentive to pharmaceuticals. […] In this project we exploit the poly-pharmacology of drugs to discover new indications via phenotypic screening of a panel of 19 well-characterized cell lines derived from solid tumors seen in children and adolescents. The goal is to identify approved drugs with previously unrecognized anticancer properties that has the potential to reveal new mechanisms and biological processes involved in carcinogenesis or drug resistance. We employed a titration-based paradigm (quantitative high-throughput screening or qHTS), where all compounds were tested at multiple concentrations for their effect on cell viability. Concentration-response curves (CRCs) were derived directly from the primary screen, and both potency and efficacy values were used to identify compounds with robust bioactivity profiles. We screened the NIH Chemical Genomics Center (NCGC) Pharmaceutical Collection (NPC) and Mechanism Interrogation Plate (MIPE) small molecule collections of approved and investigational compounds against these cell lines; and measured metabolically active cells after 48 hours of compound treatment as a proxy for cell viability. […] Assay Submitter: Nathalia J. Martinez, National Center for Advancing Translational Sciences, National Institutes of Health, Rockville, MD, USA; email: natalia.martinez@nih.gov Shen, M et al. Quantitative high-throughput phenotypic screening of pediatric cancer cell lines identifies multiple opportunities for drug repurposing. Oncotarget 2017 Dec 19;9(4):4758-4772. PMID 29435139.
The cells were obtained from University of North Carolina (UNC), Pediatric Preclinical Testing Program (PPT), and Coriell Institute (CI). qHTS cell viability assay: Cells were assayed in growth media at a density of 500-1,000 cells/well. Five microliters of cells were dispensed into 1,536-well, white, solid-bottom, TC-treated plates (Greiner Bio One) using a multidrop dispenser and incubated at 37 degrees C, 5% CO2, under a humidified atmosphere for 5 hours. Twenty-three nanoliters of compounds and controls (neutral control DMSO or positive control bortezomib at final concentration of 2.3 µM) were subsequently transferred by Kalypsys pintool. For primary screens, the MIPE collection was tested at 11-point dilutions (final concentrations range from 0.78 nM to 46 µM) and the NPC collection at 8-point dilutions (final concentrations range from 0.59 nM to 46 µM). Compounds tested in follow-up screens were assayed at 11-point dilutions. Cells were incubated for 48 hours, followed by addition of 3 µL of CellTiter-Glo (Promega). After a 15 min incubation at room temperature, samples were analyzed for luminescence intensity using a ViewLux High-throughput CCD imager equipped with clear filters.
In general terms: Quantitative high-throughput screening tests each substance at several concentrations.
Regarding `N#Cc1nn(-c2c(Cl)cc(C(F)(F)F)cc2Cl)c(N)c1S(=O)C(F)(F)F` (stereo not given), the “activity change, negative = cytotoxic” value was -13.1%.
On the same count and under the same terms, the figure for `COCC(=O)N(c1c(C)cccc1C)C(C)C(=O)OC` (stereo not given) is 0%; for `Cc1nnc2n1-c1sc(CCC(=O)N3CCOCC3)cc1C(c1ccccc1Cl)=NC2` it is 10.5%; for `O=c1[nH]c2cc(Cl)ccc2n1C1CCNCC1` it is 18.1%.
For the compound `CCOC(C(=O)OCCN(C)C)(c1ccccc1)c1ccccc1`, the “activity change, negative = cytotoxic” value is 11%.
The same measure, in the same setting: the figure for `O=c1n(Cl)c(=O)n(Cl)c(=O)n1Cl` is 4%; for `C[C@@H]1CN(C2CCC(C#N)(c3ccc(F)cc3)CC2)CC[C@]1(C(=O)O)c1ccccc1` (stereo not given in full) it is 15.5%; for `Oc1ccc([C@H]2CNCc3c2ccc(O)c3O)cc1O` it is -12.1%.
Consider `C#C[C@]1(O)C=C[C@H]2[C@@H]3CCC4=CC(=O)CC[C@@H]4[C@H]3CC[C@@]21CC`, for which the “activity change, negative = cytotoxic” value was -7.08%.
Still for that read-out and setting: the figure for `ClC1=C(Cl)C2(Cl)C(CBr)CC1(Cl)C2(Cl)Cl` (stereo not given) is -0.171%; for `NC1(c2ccccc2)CCCCC1` it is 0% [at 92.7 µM].
Same read-out and setting: the figure for `O=C(CCCN1CCC(n2c(=O)[nH]c3ccccc32)CC1)c1ccc(F)cc1` is -6.75%.
Still for that read-out and setting: the figure for `CCN(CC)Cc1nccn1-c1ccc([N+](=O)[O-])cc1C(=O)c1ccccc1Cl` is -6.3%.
Consider `CCN(CC)C(C)C(=O)c1ccccc1` (stereo not given), for which the “activity change, negative = cytotoxic” value is 14.8%.
The same measure, in the same setting: the figure for `C[N+]1(C)[C@@H]2CC[C@H]1CC(OC(=O)C(CO)c1ccccc1)C2` (stereo not given in full) is -12.1%; for `CCS(=O)(=O)C(C)(C)S(=O)(=O)CC` it is -4.9%.
Same read-out and setting: the figure for `COc1cc(C[C@@H](C)N)c(OC)cc1Br` is -6.26% [at 92.7 µM]; for `OC(O)C(Cl)(Cl)Cl` it is 14.1%; for `CN(C)CCc1c[nH]c2ccccc12` it is 0% [at 155 µM].
With `COc1ccc(C(=O)N2CCCC2=O)cc1`, the Potency entry is “inactive”.
For the compound `Oc1ccc2[nH]cc(CCCCN3CC=C(c4ccccc4)CC3)c2c1`, the “activity change, negative = cytotoxic” value is 0%.
Take `Cc1ncc2n1-c1ccc(Cl)cc1C(c1ccccc1F)=NC2`: the “activity change, negative = cytotoxic” value is -9.85%.
Consider `C=CCOC(Cn1ccnc1)c1ccc(Cl)cc1Cl` (stereo not given), for which the “activity change, negative = cytotoxic” value was -14.7%.
The same measure, in the same setting: the figure for `CN1C(=O)[C@@H](NC(=O)c2cc3ccccc3[nH]2)N=C(c2ccccc2)c2ccccc21` is 0%.
On the same count and under the same terms, the figure for `CC[C@H]1C[C@H]2[C@@H]3CCC4=CC(=O)CC[C@@H]4[C@H]3CC[C@]2(C)[C@H]1O` is -8.51%.
For `CN1[C@@H]2CC[C@H]1CC(OC(=O)c1cc(Cl)cc(Cl)c1)C2` (stereo not given in full), the Potency was 1 nM (active).
Consider `CCC(=O)C(CCN(C)C)(c1ccccc1)c1ccccc1`, for which the “activity change, negative = cytotoxic” value is 9.55%.
On the same count and under the same terms, the figure for `C[C@H]1C(=O)O[C@@H]2CCN3CC=C(COC(=O)[C@](C)(O)[C@]1(C)O)[C@H]23` is -9.85%; for `Cc1nc2ccccc2c(=O)n1-c1ccccc1Cl` it is -14.9% [at 92.7 µM]; for `CCc1cc(OC)c(C[C@H](C)N)cc1OC` it is 0% [at 92.7 µM].
Turning to `O=C1CN2CCOC2(c2ccccc2Cl)c2cc(Cl)ccc2N1` (stereo not given), the “activity change, negative = cytotoxic” value is -0.802%.
As for `CCCN(CCC)CCc1c[nH]c2ccccc12`, the “activity change, negative = cytotoxic” value is -19.5% [at 92.7 µM].
Still for that read-out and setting: the figure for `COc1ccc2[nH]cc(CCN(C(C)C)C(C)C)c2c1` is -11.8% [at 92.7 µM]; for `CCO[C@H]1O[C@@H]2OC3(C)CC[C@H]4[C@H](C)CC[C@@H]([C@H]1C)[C@@]24OO3` it is 4.3%; for `CN1C2CCC(C)(C)C1CC(OC(=O)C(O)(c1cccs1)c1cccs1)C2` (stereo not given) it is 18.5%.
Still for that read-out and setting: the figure for `CNC(=O)NC(O)C(Cl)(Cl)Cl` (stereo not given) is -2.22%; for `Oc1c(Br)cc(Br)cc1Br` it is 20.7%; for `O=C(CCCCl)c1ccc(F)cc1` it is 0%.
Turning to `C[C@@H]1C[C@@H]([C@H](O)CC2CC(=O)NC(=O)C2)C(=O)[C@@H](C)C1`, the Potency is 296 nM (active).
With `CC(C)(C)OC(=O)c1ncn2c1[C@@H]1CCCN1C(=O)c1c(Br)cccc1-2`, the “activity change, negative = cytotoxic” value is 8.44%.
